For assay [1], the target named is Sphingosine kinase 1 (Homo sapiens) (UniProt Q9NYA1). The settings on record: at 1 µM.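 Further: mean SPHK1 inhibition value reported from the GSK PKIS kinase panel screen.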
The target of assay [2] is T1, Sphingosine kinase 2 (Homo sapiens) (UniProt Q9NRA0).
T1 sequence (whole entry): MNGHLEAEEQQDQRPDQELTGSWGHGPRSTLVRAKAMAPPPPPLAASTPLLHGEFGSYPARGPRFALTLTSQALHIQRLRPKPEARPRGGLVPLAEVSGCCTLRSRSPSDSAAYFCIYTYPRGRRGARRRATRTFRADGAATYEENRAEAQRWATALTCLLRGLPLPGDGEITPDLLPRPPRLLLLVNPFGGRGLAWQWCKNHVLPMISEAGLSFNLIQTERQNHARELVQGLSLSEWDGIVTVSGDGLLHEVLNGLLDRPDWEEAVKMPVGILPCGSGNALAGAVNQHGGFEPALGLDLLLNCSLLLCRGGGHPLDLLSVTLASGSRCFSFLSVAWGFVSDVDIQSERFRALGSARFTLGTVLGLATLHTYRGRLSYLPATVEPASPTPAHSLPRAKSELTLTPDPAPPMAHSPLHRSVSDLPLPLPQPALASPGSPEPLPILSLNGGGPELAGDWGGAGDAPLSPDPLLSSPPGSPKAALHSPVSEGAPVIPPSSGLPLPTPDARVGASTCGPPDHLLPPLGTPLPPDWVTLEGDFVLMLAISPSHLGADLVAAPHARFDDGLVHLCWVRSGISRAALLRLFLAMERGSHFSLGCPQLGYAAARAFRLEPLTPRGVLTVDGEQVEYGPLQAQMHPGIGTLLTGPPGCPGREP
The settings on record: at 1 µM.

The target of assay [3] is Casein kinase II subunit alpha (Homo sapiens) (UniProt P68400). The settings on record: at 0.1 µM.
Assay [4] has the same target. The settings on record: at 1 µM.
Assay [5] addresses T2, Inhibitor of nuclear factor kappa-B kinase subunit alpha (Homo sapiens) (UniProt O15111).
T2 sequence (whole entry): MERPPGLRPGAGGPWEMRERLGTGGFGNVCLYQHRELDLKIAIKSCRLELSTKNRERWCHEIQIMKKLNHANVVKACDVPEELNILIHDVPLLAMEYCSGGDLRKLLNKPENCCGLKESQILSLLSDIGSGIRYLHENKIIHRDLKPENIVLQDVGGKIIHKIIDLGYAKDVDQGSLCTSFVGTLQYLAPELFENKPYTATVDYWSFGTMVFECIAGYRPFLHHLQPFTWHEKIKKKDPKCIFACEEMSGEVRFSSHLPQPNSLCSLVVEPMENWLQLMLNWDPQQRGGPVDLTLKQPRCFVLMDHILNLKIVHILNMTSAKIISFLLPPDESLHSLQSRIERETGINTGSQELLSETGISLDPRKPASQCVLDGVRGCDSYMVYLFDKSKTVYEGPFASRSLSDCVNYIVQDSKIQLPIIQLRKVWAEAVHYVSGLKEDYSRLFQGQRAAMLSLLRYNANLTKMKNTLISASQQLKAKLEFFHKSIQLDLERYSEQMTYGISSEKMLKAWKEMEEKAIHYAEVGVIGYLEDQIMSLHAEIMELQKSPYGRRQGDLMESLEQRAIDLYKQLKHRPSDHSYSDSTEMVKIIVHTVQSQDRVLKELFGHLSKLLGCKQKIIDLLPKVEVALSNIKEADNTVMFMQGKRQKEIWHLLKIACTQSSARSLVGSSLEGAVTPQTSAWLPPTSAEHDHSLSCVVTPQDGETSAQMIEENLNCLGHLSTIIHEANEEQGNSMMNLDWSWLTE
The settings on record: at 0.1 µM.

Assay [6] deals with T2, Inhibitor of nuclear factor kappa-B kinase subunit alpha (Homo sapiens). The conditions noted are these: at 1 µM.
The target of assay [7] is T3, Inhibitor of nuclear factor kappa-B kinase subunit beta (Homo sapiens) (UniProt O14920).
T3 sequence (whole entry): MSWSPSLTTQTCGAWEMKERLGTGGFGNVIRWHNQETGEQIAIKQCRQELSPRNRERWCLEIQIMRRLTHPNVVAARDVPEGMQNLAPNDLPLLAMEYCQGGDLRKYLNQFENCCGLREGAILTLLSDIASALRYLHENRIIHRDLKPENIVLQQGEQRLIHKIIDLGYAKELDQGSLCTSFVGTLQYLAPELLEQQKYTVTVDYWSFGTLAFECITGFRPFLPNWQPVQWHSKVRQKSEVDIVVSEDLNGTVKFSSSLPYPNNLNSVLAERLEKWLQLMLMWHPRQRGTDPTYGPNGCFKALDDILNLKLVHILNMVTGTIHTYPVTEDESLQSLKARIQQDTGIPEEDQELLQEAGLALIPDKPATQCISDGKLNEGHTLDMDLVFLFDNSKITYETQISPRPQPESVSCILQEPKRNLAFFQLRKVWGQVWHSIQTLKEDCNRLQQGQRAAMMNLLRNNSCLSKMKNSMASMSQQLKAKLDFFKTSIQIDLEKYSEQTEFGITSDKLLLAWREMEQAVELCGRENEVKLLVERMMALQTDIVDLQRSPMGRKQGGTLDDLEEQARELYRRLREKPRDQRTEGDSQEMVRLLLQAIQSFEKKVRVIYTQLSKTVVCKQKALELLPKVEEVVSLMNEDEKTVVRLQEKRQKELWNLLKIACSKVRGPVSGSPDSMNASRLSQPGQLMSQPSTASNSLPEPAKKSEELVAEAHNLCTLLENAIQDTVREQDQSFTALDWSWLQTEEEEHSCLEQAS
The conditions noted are these: at 0.1 µM.

The target in assay [8] is T3, Inhibitor of nuclear factor kappa-B kinase subunit beta (Homo sapiens). The settings on record: at 1 µM.
Assay [9] concerns the target T4, Inhibitor of nuclear factor kappa-B kinase subunit epsilon (Homo sapiens) (UniProt Q14164).
T4 sequence (whole entry): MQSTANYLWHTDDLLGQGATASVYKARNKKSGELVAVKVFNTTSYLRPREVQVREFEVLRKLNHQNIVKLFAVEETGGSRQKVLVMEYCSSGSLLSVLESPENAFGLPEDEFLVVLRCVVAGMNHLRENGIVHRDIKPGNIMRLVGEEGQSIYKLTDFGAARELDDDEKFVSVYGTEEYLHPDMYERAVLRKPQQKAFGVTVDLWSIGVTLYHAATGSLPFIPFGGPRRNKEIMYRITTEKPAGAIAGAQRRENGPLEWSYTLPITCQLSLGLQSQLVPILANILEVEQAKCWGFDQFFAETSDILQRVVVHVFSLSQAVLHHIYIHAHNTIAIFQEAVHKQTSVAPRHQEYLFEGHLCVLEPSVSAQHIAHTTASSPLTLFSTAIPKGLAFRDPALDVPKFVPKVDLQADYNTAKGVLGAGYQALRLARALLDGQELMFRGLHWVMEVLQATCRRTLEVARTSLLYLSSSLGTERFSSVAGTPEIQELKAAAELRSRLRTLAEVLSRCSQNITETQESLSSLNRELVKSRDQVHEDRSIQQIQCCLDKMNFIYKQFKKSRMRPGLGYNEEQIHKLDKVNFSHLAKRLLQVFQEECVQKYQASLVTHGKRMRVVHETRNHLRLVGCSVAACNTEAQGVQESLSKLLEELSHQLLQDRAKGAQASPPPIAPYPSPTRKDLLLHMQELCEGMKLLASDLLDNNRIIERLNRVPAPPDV
The conditions noted are these: at 0.1 µM.

The target of assay [10] is T4, Inhibitor of nuclear factor kappa-B kinase subunit epsilon (Homo sapiens). The conditions noted are these: at 1 µM.
Assay [11] has as its target T5, Serine/threonine-protein kinase Nek1 (Homo sapiens) (UniProt Q96PY6).
T5 sequence (whole entry): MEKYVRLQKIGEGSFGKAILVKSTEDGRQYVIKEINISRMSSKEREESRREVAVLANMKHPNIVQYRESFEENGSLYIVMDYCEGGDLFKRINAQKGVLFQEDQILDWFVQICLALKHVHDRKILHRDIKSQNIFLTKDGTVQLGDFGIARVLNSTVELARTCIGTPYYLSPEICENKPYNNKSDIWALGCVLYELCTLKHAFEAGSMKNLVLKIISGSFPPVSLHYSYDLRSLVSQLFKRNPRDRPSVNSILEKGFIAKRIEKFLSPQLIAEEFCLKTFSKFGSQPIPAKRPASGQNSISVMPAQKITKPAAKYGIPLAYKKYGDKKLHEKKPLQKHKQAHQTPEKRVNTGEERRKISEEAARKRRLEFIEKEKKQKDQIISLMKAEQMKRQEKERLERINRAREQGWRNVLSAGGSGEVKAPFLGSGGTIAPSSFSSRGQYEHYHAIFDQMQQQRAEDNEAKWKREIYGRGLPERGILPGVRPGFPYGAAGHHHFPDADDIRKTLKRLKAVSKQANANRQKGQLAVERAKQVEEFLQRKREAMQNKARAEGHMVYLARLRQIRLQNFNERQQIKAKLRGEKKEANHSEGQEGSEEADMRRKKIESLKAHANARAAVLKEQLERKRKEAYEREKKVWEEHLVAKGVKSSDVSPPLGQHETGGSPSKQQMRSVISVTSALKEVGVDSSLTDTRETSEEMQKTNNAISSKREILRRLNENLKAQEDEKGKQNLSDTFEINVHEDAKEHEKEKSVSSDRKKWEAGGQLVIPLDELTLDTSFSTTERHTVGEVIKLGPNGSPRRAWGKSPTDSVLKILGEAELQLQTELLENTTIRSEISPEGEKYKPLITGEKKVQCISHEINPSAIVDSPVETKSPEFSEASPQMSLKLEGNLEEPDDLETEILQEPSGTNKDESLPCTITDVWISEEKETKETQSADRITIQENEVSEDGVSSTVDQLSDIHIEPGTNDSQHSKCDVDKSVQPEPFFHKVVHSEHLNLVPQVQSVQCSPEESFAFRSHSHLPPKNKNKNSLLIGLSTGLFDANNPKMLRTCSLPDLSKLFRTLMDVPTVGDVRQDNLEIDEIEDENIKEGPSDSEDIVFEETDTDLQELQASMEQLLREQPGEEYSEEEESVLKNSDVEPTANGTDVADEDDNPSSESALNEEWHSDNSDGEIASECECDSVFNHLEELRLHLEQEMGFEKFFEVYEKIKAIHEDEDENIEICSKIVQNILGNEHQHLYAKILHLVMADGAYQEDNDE
The settings on record: at 0.1 µM.

The target of assay [12] is T5, Serine/threonine-protein kinase Nek1 (Homo sapiens). The conditions noted are these: at 1 µM.
Assay [13] addresses T6, Serine/threonine-protein kinase Nek2 (Homo sapiens) (UniProt P51955).
T6 sequence (whole entry): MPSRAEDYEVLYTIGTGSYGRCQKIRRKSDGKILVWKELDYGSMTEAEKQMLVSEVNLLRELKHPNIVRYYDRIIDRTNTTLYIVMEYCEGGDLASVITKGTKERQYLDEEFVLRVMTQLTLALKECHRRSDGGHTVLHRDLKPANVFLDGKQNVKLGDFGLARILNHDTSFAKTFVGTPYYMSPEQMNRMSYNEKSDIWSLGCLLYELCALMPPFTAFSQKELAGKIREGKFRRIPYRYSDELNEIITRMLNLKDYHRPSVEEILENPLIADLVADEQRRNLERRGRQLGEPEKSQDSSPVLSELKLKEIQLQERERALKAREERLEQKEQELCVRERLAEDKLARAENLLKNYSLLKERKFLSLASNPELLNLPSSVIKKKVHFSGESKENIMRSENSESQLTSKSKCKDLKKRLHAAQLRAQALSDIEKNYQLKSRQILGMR
The settings on record: at 0.1 µM.

Assay [14] deals with T6, Serine/threonine-protein kinase Nek2 (Homo sapiens). The settings on record: at 1 µM.
The target in assay [15] is Serine/threonine-protein kinase Nek6 (Homo sapiens) (UniProt Q9HC98). The conditions noted are these: at 0.1 µM.
For assay [16] the target is unchanged. The settings on record: at 1 µM.
For assay [17], the target named is Serine/threonine-protein kinase Nek7 (Homo sapiens) (UniProt Q8TDX7). The conditions noted are these: at 0.1 µM.
Assay [18] has the same target. The conditions noted are these: at 1 µM.
For assay [19], the target named is T7, Serine/threonine-protein kinase Nek9 (Homo sapiens) (UniProt Q8TD19).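 Further: reported value is the mean percent inhibition of NEK9.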
T7 sequence (whole entry): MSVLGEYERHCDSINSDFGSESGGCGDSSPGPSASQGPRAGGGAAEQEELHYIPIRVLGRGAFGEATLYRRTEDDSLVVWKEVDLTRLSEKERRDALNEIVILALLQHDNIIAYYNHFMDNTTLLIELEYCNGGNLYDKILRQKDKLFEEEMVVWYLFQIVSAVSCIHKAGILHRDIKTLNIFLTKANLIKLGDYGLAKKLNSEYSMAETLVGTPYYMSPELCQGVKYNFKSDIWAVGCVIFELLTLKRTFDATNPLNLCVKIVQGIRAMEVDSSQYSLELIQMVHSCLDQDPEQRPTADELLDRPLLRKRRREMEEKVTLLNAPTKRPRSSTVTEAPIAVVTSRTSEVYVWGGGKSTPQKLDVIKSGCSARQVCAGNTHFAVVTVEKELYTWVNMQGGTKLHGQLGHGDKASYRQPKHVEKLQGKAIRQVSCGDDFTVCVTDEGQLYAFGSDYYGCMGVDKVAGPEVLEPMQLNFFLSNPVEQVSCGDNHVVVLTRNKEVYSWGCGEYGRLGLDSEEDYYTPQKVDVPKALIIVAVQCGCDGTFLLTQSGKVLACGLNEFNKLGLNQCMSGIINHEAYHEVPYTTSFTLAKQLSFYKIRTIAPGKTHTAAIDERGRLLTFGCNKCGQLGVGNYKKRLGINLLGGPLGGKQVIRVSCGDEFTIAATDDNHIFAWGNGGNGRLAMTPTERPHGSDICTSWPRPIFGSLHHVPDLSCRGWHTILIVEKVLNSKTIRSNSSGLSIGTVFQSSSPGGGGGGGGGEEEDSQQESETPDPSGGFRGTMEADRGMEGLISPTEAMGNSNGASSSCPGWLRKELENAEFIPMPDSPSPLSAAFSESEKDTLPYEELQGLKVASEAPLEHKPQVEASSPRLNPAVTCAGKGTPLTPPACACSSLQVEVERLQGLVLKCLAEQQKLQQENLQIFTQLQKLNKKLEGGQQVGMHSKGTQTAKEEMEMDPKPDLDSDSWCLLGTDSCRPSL
The conditions noted are these: at 0.1 µM.

Sequence of Serine/threonine-protein kinase Nek6 (Homo sapiens) (Q9HC98 whole entry): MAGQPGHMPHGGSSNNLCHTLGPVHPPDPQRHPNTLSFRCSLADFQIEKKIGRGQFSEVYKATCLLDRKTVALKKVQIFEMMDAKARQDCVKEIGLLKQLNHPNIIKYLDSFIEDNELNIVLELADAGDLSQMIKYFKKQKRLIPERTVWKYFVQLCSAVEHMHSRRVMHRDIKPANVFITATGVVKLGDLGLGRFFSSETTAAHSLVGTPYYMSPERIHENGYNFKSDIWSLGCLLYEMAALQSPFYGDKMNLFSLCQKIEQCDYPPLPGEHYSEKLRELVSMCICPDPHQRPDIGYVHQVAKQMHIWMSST
Sequence of Serine/threonine-protein kinase Nek7 (Homo sapiens) (Q8TDX7 whole entry, looked up): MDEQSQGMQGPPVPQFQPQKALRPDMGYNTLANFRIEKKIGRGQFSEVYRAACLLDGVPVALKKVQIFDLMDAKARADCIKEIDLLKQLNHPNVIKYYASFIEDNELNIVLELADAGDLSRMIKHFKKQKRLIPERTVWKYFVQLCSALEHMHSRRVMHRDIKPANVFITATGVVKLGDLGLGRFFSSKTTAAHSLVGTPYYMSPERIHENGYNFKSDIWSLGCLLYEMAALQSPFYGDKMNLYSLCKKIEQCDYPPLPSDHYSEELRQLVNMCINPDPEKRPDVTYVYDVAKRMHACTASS
Sequence of Casein kinase II subunit alpha (Homo sapiens) (P68400 whole entry, looked up): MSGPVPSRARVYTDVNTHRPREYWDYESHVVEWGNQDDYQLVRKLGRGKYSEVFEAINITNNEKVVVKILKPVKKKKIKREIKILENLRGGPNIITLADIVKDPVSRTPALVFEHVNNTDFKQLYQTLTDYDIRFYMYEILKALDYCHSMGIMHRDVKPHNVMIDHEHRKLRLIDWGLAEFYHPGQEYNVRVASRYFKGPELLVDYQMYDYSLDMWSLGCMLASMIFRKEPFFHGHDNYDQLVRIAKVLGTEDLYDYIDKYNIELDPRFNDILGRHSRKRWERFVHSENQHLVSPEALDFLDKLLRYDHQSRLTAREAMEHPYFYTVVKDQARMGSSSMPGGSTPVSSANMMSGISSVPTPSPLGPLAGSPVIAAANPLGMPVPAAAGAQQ
Sequence of Sphingosine kinase 1 (Homo sapiens) (Q9NYA1 whole entry): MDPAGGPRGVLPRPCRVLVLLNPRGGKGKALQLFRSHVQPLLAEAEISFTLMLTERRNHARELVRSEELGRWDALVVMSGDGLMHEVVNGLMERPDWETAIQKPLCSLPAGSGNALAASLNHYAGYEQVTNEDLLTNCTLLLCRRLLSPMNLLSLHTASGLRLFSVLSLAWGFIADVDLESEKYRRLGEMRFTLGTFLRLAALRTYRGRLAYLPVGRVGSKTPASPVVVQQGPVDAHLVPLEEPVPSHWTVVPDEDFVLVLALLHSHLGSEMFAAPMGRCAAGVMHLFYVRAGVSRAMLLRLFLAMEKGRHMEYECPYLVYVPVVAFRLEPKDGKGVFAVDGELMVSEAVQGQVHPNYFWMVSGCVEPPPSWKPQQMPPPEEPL

Turning to `C[C@@H](Oc1cc(-n2cnc3ccc(OCC4CCN(C)CC4)cc32)sc1C(N)=O)c1ccccc1Cl`, the inhibition is 1.57% in [1]; -0.12% in [2]; 6.48% in assay [3]; 19.4% in [4]; 5.03% in [5]; 1.69% in [6]. Besides, the inhibition in [7] was 1.98%; in assay [8], 3.37%; in assay [9], 2.73%; in assay [10] it was 7.27%; in assay [11], 17.6%; in [12], 54.1%. Moreover, the inhibition was 22.1% in assay [13]; 64.9% in assay [14]; 0.14% in assay [15]; 0.47% in [16]; 4.32% in assay [17]; 9.78% in assay [18]. In [19], the inhibition worked out at 77.4%.

As a reminder, the inhibition is the relative decrease from the control value, in per cent.

(Values after ChEMBL document CHEMBL1961873, “Compounds: GSK PKIS; Assays: Nanosyn kinase panel” (2012).)
